# Assay results published in PubChem BioAssay (NCATS).
# A number with no mark means an inactive call. Results filed as inconclusive are left out. Some compounds were tested as several samples or in several runs, with calls that do not always agree. Activity calls are given as the source filed them. Unless noted, calls follow the shape of the dose curve; as a rule, active = well fitted curve in the direction sought with a large enough effect; inconclusive = small, poorly fitted or top-dose-only effect, or another doubt; inactive = no such curve, though single readings can be large; an effect the other way counts as inactive or inconclusive.
# How the values were obtained:
# [1] = AP1 Signaling Pathway (AID 357; active = well fitted curve in either direction with a large enough effect, not every such curve was filed as active;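 also: ME-180 reporter cells stimulated with EGF at its EC50 level; % is scaled to controls: 0 for no effect and ±100 for the full control effect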); conditions: ME-180 (cervical carcinoma) AP-1-bla reporter, EGF-induced, beta-lactamase ratio, 5 h; at 17.2 µM (top of the series) unless noted
# Method in brief: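 Modulation of EGF-driven AP-1 transcription was assessed with a beta-lactamase reporter in ME-180 cells. Compound and EC50 EGF were co-incubated 5 hours at 37 °C before 2.5-hour CCF4 loading at room temperature and dual-emission reading.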
# [2] = molecular target: Guanine nucleotide-binding protein G(i) subunit alpha-1 (Homo sapiens) (UniProt P63096); experiment: qHTS Assay for Inhibitors of RGS12 GoLoco Motif Activity (Green Fluorophore) (AID 879);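 also: 0% = labeled peptide with Gαi1 and full inhibition = labeled peptide alone without protein; negative values mean loss of peptide binding seen as reduced polarization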
# Method in brief: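 A drop in FITC polarization marked displacement of the FITC-tagged RGS12 GoLoco peptide (10 nM) from Gαi1 (50 nM). Compounds were incubated 10 min at room temperature in Tris pH 7.5 buffer containing 150 mM NaCl, 0.1 mM GDP and 0.05% NP40; unlabeled peptide titration served as control.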
# [3] = molecular target: Alpha-galactosidase A (Homo sapiens) (UniProt P06280); experiment: Counterscreen for Glucocerebrosidase Inhibitors: qHTS Assay for Human alpha-Galactosidase at pH 4.5 (AID 992); also: 0% is about no effect
# Method in brief: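 Each compound is preincubated briefly with 2 nM enzyme before substrate addition (80 uM); plates then sit 20 min at ambient temperature, are quenched with 1M NaOH/1M glycine, and read fluorometrically.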
# [4] = molecular target: alpha-glucosidase (Oryza sativa, rice) (UniProt Q653V4); experiment: Counterscreen for Glucocerebrosidase Inhibitors: qHTS Assay for Rice alpha-Glucosidase at pH 5.0 (AID 997);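 also: 0% = full activity with enzyme and -100% = basal without enzyme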
# Method in brief: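 Endpoint fluorogenic assay at pH 5.0: compounds (0.7 nM to 77 uM) titrated against 4 nM rice enzyme and 400 uM 4-MU-alpha-glucoside for 20 min at room temperature; NaOH/glycine stop, read ex 365/em 440 nm, Hill-fitted AC50.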
# [5] = Cellular Toxicity (caspase-3) H-4-II-E (AID 663); conditions: H-4-II-E rat hepatoma, scaled: DMSO 0%, 100 µM tamoxifen 100%; at 92.2 µM (top of the series);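 also: cells exposed to compound for 16 hr before readout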
# Method in brief: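 Caspase 3/7 activation measured in H-4-II-E cells in complete culture medium after 16 hr treatment at 37 °C, using luciferase-coupled substrate readout; AC50 values come from Hill-equation fits of normalized concentration-response data.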
# [6] = MultiTox-Fluor Cytotoxicity Assay - LYMP1-002 - Dead Cells (AID 960); also: nearly all actives have a fitted effect of over 60% in size; also: potency is read from the fitted curve at half-maximal effect
# Method in brief: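 Cells were plated, rested 5 hr, then treated with compound dilution series for 16 hr at 37 C. After adding substrate reagent and 60 min at room temperature, dead-cell protease fluorescence gave concentration-response curves fitted by the Hill equation.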
# [7] = Cell Viability - LYMP2-004 (AID 966);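 also: cells exposed to compound for 24 h; nearly all actives have a fitted effect of over 65% in size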; also: potency is read from the fitted curve at half-maximal effect
# Method in brief: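 qHTS cytotoxicity: human lymphoblastoid line, 24 hr compound treatment, 37 C, complete medium. Viability read as cellular ATP via luciferase luminescence; tetraoctylammonium bromide served as positive control.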
# [8] = Cell Viability - LYMP2-013 (AID 970);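 also: potency is read from the fitted curve at half-maximal effect; cells exposed to compound for 24 h at 37 °C; nearly all actives have a fitted effect of over 55% in size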
# Method in brief: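 Cytotoxicity is scored as a concentration-dependent drop in intracellular ATP in human lymphoblastoid cells after 24 hr compound exposure at 37 C. ATP is quantified by luciferase luminescence, and AC50 values come from Hill-equation modeling.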
# [9] = Cell Viability - LYMP2-006 (AID 978);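 also: cells exposed to compound for 24 hours; nearly all actives have a fitted effect of over 60% in size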; also: potency is read from the fitted curve at half-maximal effect
# Method in brief: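 In this cytotoxicity screen, the human lymphoblastoid line grew in complete medium with test compounds for 24 hr at 37 C. Cellular ATP served as the viability signal.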
# [10] = Cell Viability - LYMP2-014 (AID 983);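 also: potency is read from the fitted curve at half-maximal effect; cells exposed to compound for 24 h at 37 °C; nearly all actives have a fitted effect of over 50% in size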
# Method in brief: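 Cells are plated at 2500/well and left 5 hr at 37 C. Compounds are added across a concentration range and incubated 24 hr at 37 C in complete medium. CellTiter-Glo is added, and luminescence is read after 30 min at room temperature.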
# [11] = qHTS assay for small molecule activators of the p53 signaling pathway (AID 651743; active = well fitted activation curve with a large enough effect in the signal ratio, not every such curve was filed as active; the % refers to the signal ratio; also: potency is read from the fitted curve at half-maximal effect; as to activation: % of control where 0% means no effect); conditions: HCT-116 p53RE-bla, beta-lactamase FRET ratio, 16 h; activation: stronger effect = higher value
# Method in brief: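 Agonist-mode quantitative HTS in HCT-116 cells carrying a p53-response-element beta-lactamase reporter; 16 h compound treatment at 37 C, then FRET substrate loading for 2 h at room temperature and fluorescence read.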
# [12] = molecular target: Nuclear receptor ROR-gamma (Homo sapiens) (UniProt P51449); experiment: qHTS assay for small molecule antagonists of the retinoid-related orphan receptor gamma (ROR-gamma) signaling pathway (AID 651802); also: potency is read from the fitted curve at half-maximal effect; nearly all actives have a fitted effect of over 60% in size
# Method in brief: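 Steps: cells dispensed; compound or DMSO transferred by pin tool; doxycycline added to induce the ROR response element-driven luciferase; plates held 16hr at 37C; ONE-Glo added and luminescence measured.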
# [13] = Cell Viability - HepG2 (AID 433; calls by dose curve;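 also: potency is read from the fitted curve at half-maximal effect; cells exposed to compound for 40 hours; potency for ATP loss meaning cytotoxicity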); conditions: qHTS
# Method in brief: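 In this qHTS format, a 40 h, 37 °C compound incubation of HepG2 cells in complete medium precedes a 20 min CellTiter-Glo step at room temperature. Tamoxifen and doxorubicin serve as positive controls; Hill-equation fits yield AC50.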
# [14] = Cellular Toxicity (caspase-3) SK-N-SH (AID 661);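 also: cells exposed to compound for 16 hours; 0% = DMSO basal and 100% = 10 µM staurosporine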
# Method in brief: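 Cells were seeded and incubated 5 hr at 37 °C, dosed with compound over a concentration range for 16 hr, then given Caspase-Glo 3/7 reagent for 1 hr at room temperature before luminescence reading.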
# [15] = molecular target: Cytochrome P450 3A4 (Homo sapiens) (UniProt P08684); experiment: qHTS Assay for Inhibitors and Substrates of Cytochrome P450 3A4 (AID 884); also: % is scaled to controls: 0 for no effect and ±100 for the full control effect; nearly all actives have a fitted effect of over 50% in size
# Method in brief: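 Luminescent readout of luciferin produced by CYP3A4 (20 nM) dealkylation of Luciferin-PPXE, 25 uM (its KM). NADPH-driven reaction ran 60 min at RT after 10 min compound preincubation; data scaled to 57 uM ketoconazole as 100% inhibition.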
# [16] = qHTS assay for cell viability of HEK293 cells (AID 743288); conditions: ATP luminescence (CellTiter-Glo), 18 h; max response: stronger effect = lower value; also: nearly all actives have a fitted effect of over 50% in size; also: potency is read from the fitted curve at half-maximal effect; as to max response: % is scaled to controls: 0 for no effect and ±100 for the full control effect
# Method in brief: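 HEK293, 18 h, 37 C, ATP luminescence. Cells at 2,000/well were allowed at least 5 h to settle before dosing; CellTiter-Glo developed 30 min at RT.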
# [17] = Cell Viability - LYMP2-010 (AID 981);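 also: potency is read from the fitted curve at half-maximal effect; cells exposed to compound for 24 hours at 37 °C; nearly all actives have a fitted effect of over 55% in size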
# Method in brief: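 Steps: seed 2500 LYMP2-010 cells per well; incubate 5 hr at 37 C; add compound; incubate 24 hr at 37 C; add CellTiter-Glo, wait 30 min at room temperature; read luminescence. Concentration-response fitted to Hill equation for AC50.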
# [18] = Cell Viability - LYMP2-022 (AID 987); also: potency is read from the fitted curve at half-maximal effect; nearly all actives have a fitted effect of over 55% in size
# Method in brief: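 Cells were seeded at 2500 per well, rested 5 hr at 37 C, and treated with titrated compounds for 24 hr at 37 C. Cellular ATP was then quantified by luciferase luminescence, and AC50 values were derived from Hill-modelled concentration-response curves.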
# [19] = Cell Viability - LYMP2-024 (AID 988); also: potency is read from the fitted curve at half-maximal effect; nearly all actives have a fitted effect of over 60% in size
# Method in brief: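 qHTS cytotoxicity, human lymphoblastoid line, complete medium; 24 h cpd treatment, 37 C; CellTiter-Glo ATP luminescence readout; tetraoctylammonium bromide positive control; AC50 via Hill fit.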
# [20] = qHTS assay for small molecule agonists of the antioxidant response element (ARE) signaling pathway measured by Nrf2-dependant transcriptional activity (AID 720636; active = well fitted curve in the direction sought with a large enough effect in the repeat runs; an effect the other way counts as inactive or inconclusive;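 also: HepG2 cells with an ARE-driven luciferase reporter; % of control where 0% means no effect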)
# Method in brief: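 Attachment 6 hr at 37 C, then compound versus DMSO vehicle for 16 hr in ARE-luc HepG2 cells (1% dialyzed FBS); luminescence recorded 30 min after ONE-Glo addition at room temperature.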
# Chain of Nuclear receptor ROR-gamma (Homo sapiens) (P51449 whole entry, looked up): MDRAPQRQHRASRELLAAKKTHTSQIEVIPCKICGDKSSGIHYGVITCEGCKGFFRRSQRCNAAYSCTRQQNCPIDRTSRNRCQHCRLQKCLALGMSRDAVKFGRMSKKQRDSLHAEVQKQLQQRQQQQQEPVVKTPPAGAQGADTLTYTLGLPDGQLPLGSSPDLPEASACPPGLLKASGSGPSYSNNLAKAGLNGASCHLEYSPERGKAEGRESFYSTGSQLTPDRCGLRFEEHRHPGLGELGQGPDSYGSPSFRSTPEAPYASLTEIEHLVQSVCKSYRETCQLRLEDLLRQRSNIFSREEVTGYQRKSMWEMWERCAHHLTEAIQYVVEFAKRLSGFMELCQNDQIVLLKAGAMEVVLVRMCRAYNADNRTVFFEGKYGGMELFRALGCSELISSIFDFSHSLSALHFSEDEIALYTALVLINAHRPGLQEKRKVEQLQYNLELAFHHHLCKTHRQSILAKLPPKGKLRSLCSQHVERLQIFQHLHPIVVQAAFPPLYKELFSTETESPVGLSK
# Chain of Guanine nucleotide-binding protein G(i) subunit alpha-1 (Homo sapiens) (P63096 whole entry, looked up): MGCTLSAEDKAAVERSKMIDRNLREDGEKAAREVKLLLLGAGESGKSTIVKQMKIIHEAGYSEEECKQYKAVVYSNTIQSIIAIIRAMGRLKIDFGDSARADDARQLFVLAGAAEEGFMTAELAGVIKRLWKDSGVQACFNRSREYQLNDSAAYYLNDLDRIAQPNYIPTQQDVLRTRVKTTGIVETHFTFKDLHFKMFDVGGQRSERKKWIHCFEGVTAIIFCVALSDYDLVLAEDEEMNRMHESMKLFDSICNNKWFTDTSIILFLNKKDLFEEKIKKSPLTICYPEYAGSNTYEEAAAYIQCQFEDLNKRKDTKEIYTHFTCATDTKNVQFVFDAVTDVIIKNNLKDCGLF
# Chain of Alpha-galactosidase A (Homo sapiens) (P06280 whole entry, looked up): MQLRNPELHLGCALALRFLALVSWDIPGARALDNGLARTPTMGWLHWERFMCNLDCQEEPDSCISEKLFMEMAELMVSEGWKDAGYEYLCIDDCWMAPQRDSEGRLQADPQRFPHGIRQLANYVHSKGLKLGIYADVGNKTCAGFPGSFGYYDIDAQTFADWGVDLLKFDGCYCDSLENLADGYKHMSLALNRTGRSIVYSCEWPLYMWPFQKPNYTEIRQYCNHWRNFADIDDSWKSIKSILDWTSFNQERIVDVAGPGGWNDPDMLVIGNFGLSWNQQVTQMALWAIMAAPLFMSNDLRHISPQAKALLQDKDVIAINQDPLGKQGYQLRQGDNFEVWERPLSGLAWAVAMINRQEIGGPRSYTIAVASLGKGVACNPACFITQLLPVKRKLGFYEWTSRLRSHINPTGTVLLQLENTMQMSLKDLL
# Chain of Cytochrome P450 3A4 (Homo sapiens) (P08684 whole entry, looked up): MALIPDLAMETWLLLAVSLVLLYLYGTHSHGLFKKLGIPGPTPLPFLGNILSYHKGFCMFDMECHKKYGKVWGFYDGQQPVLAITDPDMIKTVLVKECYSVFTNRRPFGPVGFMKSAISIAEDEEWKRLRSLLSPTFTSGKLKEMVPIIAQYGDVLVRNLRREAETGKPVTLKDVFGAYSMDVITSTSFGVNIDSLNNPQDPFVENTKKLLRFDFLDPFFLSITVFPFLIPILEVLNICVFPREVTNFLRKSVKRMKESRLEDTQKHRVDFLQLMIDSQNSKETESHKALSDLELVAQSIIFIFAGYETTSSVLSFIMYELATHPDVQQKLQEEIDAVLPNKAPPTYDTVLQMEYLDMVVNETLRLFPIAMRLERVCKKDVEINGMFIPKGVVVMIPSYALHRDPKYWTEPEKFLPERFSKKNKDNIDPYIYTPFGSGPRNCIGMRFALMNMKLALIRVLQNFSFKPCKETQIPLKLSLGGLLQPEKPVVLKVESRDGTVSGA
smiles,measurement,setting,value
CC(=O)[C@@H]1CC[C@@H]2[C@H]3CC[C@H]4C[C@@H](O)CC[C@]4(C)[C@@H]3C(=O)C[C@]21C,"activity change, negative = inhibition",[1],-0.27% [at 38 µM]
CN1[C@@H]2CC[C@H]1CC(O[C@@H](c1ccccc1)c1ccccc1N)C2 (stereo partly specified),"activity change, negative = inhibition",[1],12.1% [at 38 µM]
same,Potency,[2],inactive
same,outcome,[3],inactive
same,outcome,[4],inactive
CC(C)n1cc2c3c(cccc31)[C@@H]1C[C@H](C(=O)O[C@@H](C)[C@H](C)O)CN(C)[C@H]1C2,"activity change, negative = inhibition",[1],1.23% [at 38 µM]
same,outcome,[3],inactive
same,outcome,[4],inactive
O=C(CN1CCN(CCO)CC1)Nc1ccc(Cl)cc1C(=O)c1ccccc1,"activity change, negative = inhibition",[1],3.2%
CC(C)(O)[C@H]1[C@H]2OC(=O)[C@@H]1[C@]1(O)C[C@H]3O[C@]34C(=O)O[C@H]2[C@]14C (tested in a mixture with another compound),"activity change, negative = inhibition",[1],5.02% [at 38 µM]
same,Potency,[2],inactive
same,outcome,[3],inactive
same,outcome,[4],inactive
Ic1ccccc1CN[C@@H]1C2CCN(CC2)[C@H]1C(c1ccccc1)c1ccccc1,Potency,[2],inactive
same,outcome,[3],inactive
same,outcome,[4],inactive
Nc1c(C(=O)NCc2ccco2)c2nc3ccccc3nc2n1CCN1CCCCC1,"activity change, negative = inhibition",[1],29.1%
C=C(C)[C@H]1Cc2c(ccc3c2O[C@H]2COc4cc(OC)c(OC)cc4[C@@H]2C3=O)O1,"activity change, negative = inhibition",[1],7.51% [at 38 µM]
same,Potency,[2],inactive
same,outcome,[3],inactive
same,outcome,[4],inactive
C=CCN1CC[C@]23c4c5ccc(O)c4O[C@@H]2C(=O)CC[C@@]3(O)[C@H]1C5,"activity change, negative = inhibition",[1],3.28% [at 38 µM]
same,Potency,[2],inactive
same,outcome,[3],inactive
same,outcome,[4],inactive
O=[N+]([O-])c1ccc(O[C@H]2O[C@@H](CO)[C@@H](O)[C@@H](O)[C@@H]2F)c([N+](=O)[O-])c1,"activity change, negative = inhibition",[1],-3.88% [at 38 µM]
same,Potency,[2],inactive
same,outcome,[3],inactive
same,outcome,[4],inactive
COc1ccc2[nH]c3c(c2c1)CCN=C3C,"activity change, negative = inhibition",[1],-4.7%
C[C@]12Cc3cn4c(nc3C=C1CC[C@H]1[C@@H]2CC[C@@]2(C)[C@H]1CC[C@@]2(O)C#N)nc1ccccc14,Potency,[2],inactive
same,outcome,[3],inactive
same,outcome,[4],inactive
CCCN1CCC[C@H](c2cccc(C#N)c2)C1,"activity change, negative = inhibition",[1],7.99% [at 38 µM]
same,Potency,[2],inactive
same,outcome,[3],inactive
same,outcome,[4],inactive
COc1ccc(OC)c([C@@H](O)[C@H](C)NC(C)(C)C)c1,"activity change, negative = inhibition",[1],8.72%
O=C1CC[C@]2(O)[C@H]3Cc4ccc(O)c5c4[C@@]2(CCN3CC2CC2)[C@@H]1O5,"activity change, negative = inhibition",[1],3.41%
NC(=O)c1ccc(OC[C@H](O)CN2CC=C(c3ccc(F)cc3)CC2)cc1,"activity change, negative = inhibition",[1],18.4% [at 38 µM]
same,Potency,[2],inactive
same,outcome,[3],inactive
same,outcome,[4],inactive
C[C@]1(C(=O)O)[C@@H]2CC[C@@H](O2)[C@@]1(C)C(=O)O,"activity change, negative = inhibition",[1],-103% [at 38 µM] (active)
same,Potency,[2],inactive
same,outcome,[3],inactive
same,outcome,[4],inactive
CN1CC=C2C(C#N)=C(N)C(C#N)(C#N)C(c3ccncc3)C2C1 (stereo unspecified),"activity change, negative = inhibition",[1],21.4%
CN1CCc2nc3sc(C#N)c(N)c3c(-c3cccs3)c2C1,"activity change, negative = inhibition",[1],-0.879%
C=CCN1C[C@@H](C)N([C@H](c2ccc(C(=O)N(CC)CC)cc2)c2cccc(OC)c2)C[C@H]1C,"activity change, negative = inhibition",[1],-9.21% [at 38 µM]
same,Potency,[2],inactive
same,outcome,[3],inactive
same,outcome,[4],inactive
N#CC(Cl)Cl,caspase-3 activation,[5],0.178%
same,Potency,[6],inactive
same,Potency,[7],inactive
same,Potency,[8],20 µM (active)
same,Potency,[9],12.6 µM (active)
same,Potency,[10],50.1 µM (active)
same,Potency,[11],39.8 µM (active)
same,Potency,[12],33.5 µM (active)
COP(=O)(OC)O/C(=C\Cl)c1cc(Cl)c(Cl)cc1Cl,Potency,[13],> 92 µM
same,outcome,[14],inactive
same,caspase-3 activation,[5],2.54%
same,Potency,[15],inactive
same,Potency,[6],inactive
same,Potency,[9],inactive
same,activation,[11],-0.853%
same,max response,[16],-7.38%
CC(C)CC(C)Nc1ccc(Nc2ccccc2)cc1 (stereo unspecified),Potency,[13],> 92 µM
same,outcome,[14],inactive
same,Potency,[7],25.1 µM (active)
same,Potency,[8],50.1 µM (active)
same,Potency,[9],39.8 µM (active)
same,Potency,[17],39.8 µM (active)
same,Potency,[10],39.8 µM (active)
same,Potency,[18],31.6 µM (active)
same,Potency,[19],25.1 µM (active)
same,Potency,[12],37.6 µM (active)
same,max response,[16],-21.7%
O=C(CCl)c1ccccc1,outcome,[14],inactive
same,caspase-3 activation,[5],-5.13%
same,Potency,[15],inactive
same,Potency,[6],25.1 µM (active)
same,Potency,[7],10 µM (active)
same,Potency,[8],15.8 µM (active)
same,Potency,[9],12.6 µM (active)
same,Potency,[17],7.94 µM (active)
same,Potency,[10],12.6 µM (active)
same,Potency,[18],6.31 µM (active)
same,Potency,[19],7.94 µM (active)
same,activation,[11],2.08%
same,Potency,[12],16.8 µM (active)
same,Potency,[20],inactive
same,Potency,[16],35.5 µM (active)
same,max response,[16],-16%
